Compound activity (PubChem)
In the library only some 2.3% were active in any assay of this set; here they are far more common.
Rango complex inh – qHTS Assay for Inhibitors of Rango (Ran-regulated importin-beta cargo) - Importin beta complex formation. Rango CFP/YFP FRET sensor + importin beta, 45 min. Importin subunit beta-1 (Homo sapiens), Q14974. 340,000 tested, 0.031% active. AID 540263, 2011. Potency, µM (top dose mostly 92.2 µM), for the others: at the highest dose inhibition of complex formation; calls by dose curve;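 also: 0% = DMSO wells and 100% = buffer wells lacking importin beta; nearly all actives have a fitted effect of over 15% in size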
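FRET biosensor Rango (snurportin 1 IBB between N-terminal EYFP and C-terminal Cerulean), 50 nM in PBS/1 mM DTT/0.02% Tween-20/0.1% BSA, preincubated 5 min RT with compound; 0.125 microM importin beta added, 45 min RT, CFP/YFP FRET ratio read.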
Nrf2 activator – qHTS of Nrf2 Activators; AREc32 ARE-luciferase reporter (MCF7-derived line), luminescence, 24 h; Potency, µM (titrated, usually from 46.1 µM), for the others: top-dose activation, hits mostly activators; 410,000 tested, 0.31% active; also: % of control where 0% means no effect; nearly all actives have a fitted effect of over 65% in size
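ARE activation measured as luciferase luminescence (Steady-Glo, 30 min RT) in AREc32_Fluc cells after 24 hr compound exposure at 37 deg C, 5% CO2; cells seeded overnight at 1000/well in OPTI-MEM, 5% FBS.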
A549 tox-1 – Nrf2 qHTS screen for inhibitors: counterscreen for cytotoxicity; A549 ARE-Fluc cells, CellTiter-Fluor viability, 18-24 h; Potency, µM (top dose mostly 46 µM), inactives show at the top dose activity change, negative = cytotoxicity, actives largely listed as inhibitors; 390,000 tested, 0.16% active; AID 504648, 2011; also: % is scaled to controls: 0 for no effect and ±100 for the full control effect
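Cytotoxicity counterscreen: CellTiter-Fluor fluorescence was measured in A549 ARE_Fluc cells after 18-24 h of compound exposure in a concentration series. The subsequent BugLite luminescent read reports ARE-luciferase activity.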
Nrf2 block – Nrf2 qHTS screen for inhibitors | 360,000 tested, 2.1% active | Potency, µM (titrated, usually from 46 µM), inactives show top-dose activity change, negative = inhibition, most hits filed as inhibitors | AID 504444, 2011 | A549 ARE-Fluc reporter, luciferase luminescence, 18-24 h; also: % is scaled to controls: 0 for no effect and ±100 for the full control effect; nearly all actives have a fitted effect of over 60% in size
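Cells were seeded and rested 2 h, then exposed to compounds for 18-24 h. CellTiter-Fluor was read first as a viability measure. BugLite was added 15 min before the final luminescent read of ARE-luciferase activity in A549 cells.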
Rango release inh – qHTS Assay for Inhibitors of RanGTP induced Rango (Ran-regulated importin-beta cargo) - Importin beta complex dissociation. Potency, µM (highest dose often 46.1 µM), without a hit: at the top dose activity change, negative = inhibition. Biochemical FRET Rango-importin beta, RanGTP-induced dissociation. 340,000 tested, 0.071% active. Snurportin-1 (Homo sapiens) + GTP-binding nuclear protein Ran (Homo sapiens) + Importin …; calls by dose curve; also: % of control where 0% means no effect; nearly all actives have a fitted effect of over 45% in size
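FRET read at 45 min, room temperature: inhibitors block the CFP/YFP signal rise when RanGTP (0.6 uM Ran, 2 mM GTP, 0.2 uM RCC1) frees Rango (0.1 uM) from importin beta (0.25 uM). Pre-read after 5 min compound exposure flags interference.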
FLuc enzyme inh – Nrf2 qHTS screen for inhibitors: Purified Fluc Biochemical Counterscreen for Hit Validation; shares compounds with Nrf2 block; purified firefly luciferase, luminescence inhibition; Potency, µM (top dose mostly 57.5 µM), for inactives: at the highest dose activity change, negative = inhibition, usual class: inhibitors; 1,400 tested, 4% active; AID 720522, 2013; also: % is scaled to controls: 0 for no effect and ±100 for the full control effect; nearly all actives have a fitted effect of over 65% in size
Target sequence (P08659 whole entry, looked up): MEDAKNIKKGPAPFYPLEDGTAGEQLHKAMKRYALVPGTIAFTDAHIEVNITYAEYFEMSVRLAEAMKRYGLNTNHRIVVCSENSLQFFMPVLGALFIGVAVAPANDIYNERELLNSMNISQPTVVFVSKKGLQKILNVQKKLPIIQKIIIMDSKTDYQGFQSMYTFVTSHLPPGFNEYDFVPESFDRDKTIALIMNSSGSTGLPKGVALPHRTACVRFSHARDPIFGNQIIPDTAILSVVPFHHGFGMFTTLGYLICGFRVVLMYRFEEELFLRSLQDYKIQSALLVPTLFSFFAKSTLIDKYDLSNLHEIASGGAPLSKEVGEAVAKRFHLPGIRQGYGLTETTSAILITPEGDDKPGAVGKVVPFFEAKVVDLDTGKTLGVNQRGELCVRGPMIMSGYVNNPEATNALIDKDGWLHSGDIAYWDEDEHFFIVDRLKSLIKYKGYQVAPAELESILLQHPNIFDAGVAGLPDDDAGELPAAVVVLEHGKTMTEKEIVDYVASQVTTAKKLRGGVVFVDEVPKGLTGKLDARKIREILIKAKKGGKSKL
A549 tox-2 – Nrf2 qHTS screen for inhibitors: A549 ARE-Fluc Cytotoxicity Counterscreen for Hit Validation; shares compounds with Nrf2 block; Potency, µM (titrated, usually from 46.1 µM), for the others: at the highest dose activity change, negative = cytotoxicity, hits mostly inhibitors; 1,400 tested, 2% active; A549 ARE-Fluc cells, cytotoxicity counterscreen;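 also: cells exposed to compounds for 18 to 24 hours; % is scaled to controls: 0 for no effect and ±100 for the full control effect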
ARE-Fluc inh – Nrf2 qHTS screen for inhibitors: Nrf2 A549 ARE-Fluc Confirmation Assay for Hit Validation; 1,400 tested, 74% active; shares compounds with Nrf2 block; A549 ARE-firefly luciferase reporter, luminescence; Potency, µM (titrated, usually from 46.1 µM), inactives show top-dose activity change, negative = inhibition, usual class: inhibitors; AID 720524, 2013; also: % is scaled to controls: 0 for no effect and ±100 for the full control effect; nearly all actives have a fitted effect of over 65% in size
* hit, by the source's call; ? = inconclusive; . = no result shown. Unless noted, calls follow the shape of the dose curve; as a rule, active = well fitted curve in the direction sought with a large enough effect; inconclusive = small, poorly fitted or top-dose-only effect, or another doubt; inactive = no such curve, though single readings can be large; an effect the other way counts as inactive or inconclusive. Potency is read from the fitted curve at half-maximal effect.

SMILES	Rango complex inh	Nrf2 activator	A549 tox-1	Nrf2 block	Rango release inh	FLuc enzyme inh	A549 tox-2	ARE-Fluc inh
O=c1cc(NCc2ccccc2)c2ccccc2o1	-2.7%	-0.8%	-3.8%	-40.5%	1.2%	.	.	.
COc1ccc(OC)c(NC(=O)CSc2ncnc3c2cnn3-c2ccccc2Cl)c1	2.2%	3.0%	?	4.61µM*	5.5%	-0.3%	-15.0%	.
O=C(NNc1ccnc2cc(Cl)ccc12)C1CCCCC1	-2.6%	0.6%	-17.3%	3.26µM*	22.0%	?	-13.1%	2.59µM*
Cc1ccc(NC(=S)NNc2ncc(C(F)(F)F)cc2Cl)c(C)c1	5.1%	-0.6%	-12.1%	?	-5.6%	.	.	.
CC1CC(C)C(=O)C(C(CC2CC(=O)NC(=O)C2)OC(=O)CC(=O)c2ccccc2)C1 (centres undefined)	-0.3%	-1.2%	?	5.17µM*	0.7%	2.3%	-19.2%	0.206µM*
COc1ccc(N2CCN(C(=O)c3cc4c(-c5ccccc5F)nn(C)c4s3)CC2)cc1	.	-0.2%	-1.9%	?	.	.	.	.
CCN(Cc1nc2ccccc2c(=O)[nH]1)C(=O)c1cccc(NC(=O)c2cccs2)c1	-4.3%	7.8%	-0.4%	-11.1%	-13.1%	.	.	.
Clc1cccc(Cc2c(-c3cccc(Cl)c3)nc3c4ccccc4ccn23)c1	.	11.1%	.	.	.	.	.	.
O=C(C1CCCN(S(=O)(=O)c2ccc(Br)s2)C1)N1CCCCCC1 (centres undefined)	0.2%	-0.3%	4.2%	.	1.2%	.	.	.
Cc1ccc(S(=O)(=O)N2CCc3ccccc3CC2)cc1	2.2%	2.9%	-1.8%	8.2µM*	-3.3%	2.8%	-1.7%	4.11µM*
COCCn1c(CN2CCN(c3cccc(Cl)c3)CC2)nc2c1c(=O)n(C)c(=O)n2C	-3.0%	0.5%	-26.4%	6.51µM*	0.5%	-1.2%	-5.5%	.
O=C(O)c1cccc(-n2cccc2/C=C2/NC(=O)N(c3cccc(Cl)c3)C2=O)c1	-0.9%	0.9%	?	-23.5%	8.2%	.	.	.
Cc1cc[n+](C(C)C(=O)c2ccc(-c3ccccc3)cc2)cc1 (centres undefined)	-3.6%	5.2%	-23.6%	8.2µM*	9.4%	3.1%	-16.1%	9.2µM*
CC(=O)Nc1ccc(NC(=O)c2c(-c3ccccc3)noc2C)cn1	0.2%	2.2%	-0.7%	7.31µM*	11.4%	3.5%	-8.0%	9.2µM*
COc1ccc2c(Sc3ccc(C)cc3)c(C(=O)NCC(C)c3ccccc3)[nH]c2c1 (centres undefined)	.	-0.6%	5.0%	?	.	.	.	.
N#Cc1cn(CCOc2ccccc2F)c2ccccc12	-1.5%	3.7%	9.2%	7.5%	16.7%	.	.	.
CC1CN(S(=O)(=O)c2cc(C(=O)NCc3ccncc3)ccc2Cl)CC(C)O1 (centres undefined)	4.9%	-0.6%	-1.2%	-5.4%	-16.2%	.	.	.
CC(O)(c1ccc(F)c(F)c1)c1nc(-c2cccc(C#N)c2)cs1 (centres undefined)	.	-0.3%	.	.	.	.	.	.
COc1ccc(NC(=O)c2ccc(Cl)c(S(=O)(=O)N3CC(C)OC(C)C3)c2)cn1 (centres undefined)	-1.6%	3.2%	-5.0%	2.59µM*	-14.6%	1.0%	-7.5%	7.31µM*
COc1ccc(S(=O)(=O)c2nnn(-c3ccc(C(C)C)cc3)c2C)cc1	.	0.2%	-20.1%	9.2µM*	.	-0.8%	-1.2%	5.17µM*
Cc1nnsc1C(=O)NC1CCCc2c1cnn2-c1ccc(C(C)(C)C)cc1 (centres undefined)	0.4%	-0.6%	?	2.06µM*	38.8%	?	-12.8%	.
O=[N+]([O-])c1ccc(N/N=C/c2sc(N3CCOCC3)nc2-c2ccccc2)c(S(=O)(=O)Nc2ccc(Cl)cc2)c1	12.0%	0.3%	2.59µM*	1.46µM*	?	-23.1%	?	3.26µM*
O=C(COc1ccc(S(=O)(=O)NC2CCCCC2)cc1)N1CCN(c2cccc(Cl)c2)CC1	-0.2%	0.8%	?	5.8µM*	0.8%	-1.3%	-17.3%	9.2µM*
Cc1ccc(Cl)cc1N1CCN(C(=O)CSc2nnc3n2C(C)(C)Cc2ccccc2-3)CC1	?	0.2%	?	6.51µM*	7.4%	-0.4%	?	6.51µM*
CCc1ccccc1NC(=O)c1cc(S(=O)(=O)N2CCc3ccccc32)cn1C	-1.8%	-0.7%	-3.8%	-14.0%	-11.0%	.	.	.
SMILES	Rango complex inh	Nrf2 activator	A549 tox-1	Nrf2 block	Rango release inh	FLuc enzyme inh	A549 tox-2	ARE-Fluc inh
COc1ccc(NC(=O)c2ccc(Cl)c(S(=O)(=O)N3CCc4ccccc4C3)c2)cn1	?	-0.7%	-11.3%	?	11.1%	.	.	.
CN(CC(=O)NCCCc1ccccc1)S(=O)(=O)c1ccc(Br)cc1	-5.4%	0.1%	-0.9%	-7.0%	-10.5%	.	.	.
CCN(CC)S(=O)(=O)c1ccc(OC)c(NC(=O)c2ccc(N3CCCC3=O)cc2)c1	3.9%	-0.3%	-6.9%	-0.6%	13.1%	.	.	.
Cn1cccc/c1=N\c1cccc[n+]1C	-1.7%	2.6%	-21.6%	2.91µM*	0.7%	-0.9%	-12.5%	5.8µM*
COc1ccc(-c2c(C)sc(NC(=O)c3ccnn3C)c2C#N)cc1	-5.1%	4.9%	-9.5%	6.51µM*	-15.3%	-13.9%	?	.
CCOC(=O)c1cc(S(=O)(=O)Nc2ccc(OC(F)(F)F)cc2)[nH]n1	.	0.2%	2.3%	.	.	.	.	.
O=C(Nc1ccc(S(=O)(=O)N2CCCC2)cc1)c1ccc(CN2CCOCC2)cc1	-0.9%	4.8%	-13.5%	4.11µM*	4.7%	-1.9%	-7.8%	8.2µM*
Cc1onc(-c2c(F)cccc2Cl)c1C(=O)Nc1cc2cc([N+](=O)[O-])ccc2oc1=O	.	5.5%	.	.	.	.	.	.
Cc1ccc(N(CC(=O)NC2CCCC2)C(=O)CCCC(=O)Nc2ccccn2)cc1C	2.7%	-0.3%	-6.9%	8.2%	-1.6%	.	.	.
